Screening data as filed in PubChem BioAssay.
Shown are actives, neighbours in structure and some others; about 12% of the full set was active somewhere.
JMJD2A Tudor: qHTS Assay for Inhibitors of JMJD2A-Tudor Domain | Lysine-specific demethylase 4A (Homo sapiens), O75164 | Potency, µM (top dose mostly 114 µM), usual class: inhibitors | AlphaScreen JMJD2A-Tudor / H3K4me3 peptide binding | AID 504339, 2011 | 390,000 tested, 4.4% active; note: nearly all actives have a fitted effect of over 50% in size
PI5P4K alpha inh: qHTS for Inhibitors of phosphatidylinositol 5-phosphate 4-kinase (PI5P4K). Phosphatidylinositol 5-phosphate 4-kinase type-2 alpha (Homo sapiens), P48426. PI5P4Kalpha enzyme, ADP-Glo luminescence, 60 min; active compounds read low. 330,000 tested, 1.2% active. max response, %; active = max response of -50% or lower; inconclusive = between -30% and -50%; inactive = -30% or higher; note: value at the top dose of about 77 µM
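Reactions run in 0.038 M HEPES pH 7.4, 0.28 mM EGTA, 0.1% CHAPS and 5% DMSO, with PI5P4Kalpha, substrate, compound and 5 microM ATP final, one hour at room temperature. Readout is ADP-Glo luminescence.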
HP1b binding inh: HTS for Inhibitors of HP1-beta Chromodomain Interactions with Methylated Histone Tails | Chromobox protein homolog 1 (Homo sapiens), P83916 | AlphaScreen HP1-beta / biotin-H3K9me3 peptide binding | Potency, µM (doses to about 114 µM), actives largely listed as inhibitors | 390,000 tested, 0.56% active | AID 540317, 2011; note: nearly all actives have a fitted effect of over 70% in size
Target sequence (P83916 whole entry, looked up): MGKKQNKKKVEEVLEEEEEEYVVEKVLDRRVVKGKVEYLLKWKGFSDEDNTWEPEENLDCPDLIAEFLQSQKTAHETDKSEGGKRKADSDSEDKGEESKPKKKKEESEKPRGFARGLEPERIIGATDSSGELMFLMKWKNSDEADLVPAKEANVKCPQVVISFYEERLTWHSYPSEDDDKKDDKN
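Compound inhibition of the preformed complex between 50 nM HP1-beta and 50 nM biotinylated H3K9me3 peptide was read by AlphaScreen. Buffer was PBS pH 7.4 with 0.01% Tween-20. Incubations ran 30 min at room temperature, with 10 ug/mL donor/acceptor beads.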
BAZ2B block: qHTS Assay for Inhibitors of BAZ2B; Bromodomain adjacent to zinc finger domain protein 2B (Homo sapiens), Q9UIF8; AlphaScreen BAZ2B-H3K14Ac peptide displacement; Potency, µM (top dose mostly 114 µM), most hits filed as inhibitors; 360,000 tested, 4.4% active; AID 504333, 2011; note: nearly all actives have a fitted effect of over 60% in size
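Compounds, titrated to a top concentration of 110 uM, were incubated 30 min at room temperature with preformed BAZ2B/acetyl-K14 H3 peptide complex (50 nM each). Proximity signal was measured by AlphaScreen after 20 min with beads.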
PLK1 PBD inh: qHTS for Inhibitors of PLK1-PDB (polo-like kinase 1 - polo-box domain): Primary Screen. Potency, µM, usual class: inhibitors. Serine/threonine-protein kinase PLK1 (Homo sapiens), P53350. Plk1 PBD binding of FITC phosphopeptide, fluorescence polarization. 360,000 tested, 2.8% active; note: series mostly up to about 57 µM; nearly all actives have a fitted effect of over 65% in size
G9a block: qHTS Assay for Inhibitors of Histone Lysine Methyltransferase G9a | Histone-lysine N-methyltransferase EHMT2 (Homo sapiens), Q96KQ7 | G9a H3K9 monomethylation, AlphaScreen, 2 h | Potency, µM (titrated, usually from 102 µM), actives largely listed as inhibitors | 350,000 tested, 8.8% active | AID 504332, 2011; note: nearly all actives have a fitted effect of over 75% in size
Target sequence (Q96KQ7 913-1193 limits assumed): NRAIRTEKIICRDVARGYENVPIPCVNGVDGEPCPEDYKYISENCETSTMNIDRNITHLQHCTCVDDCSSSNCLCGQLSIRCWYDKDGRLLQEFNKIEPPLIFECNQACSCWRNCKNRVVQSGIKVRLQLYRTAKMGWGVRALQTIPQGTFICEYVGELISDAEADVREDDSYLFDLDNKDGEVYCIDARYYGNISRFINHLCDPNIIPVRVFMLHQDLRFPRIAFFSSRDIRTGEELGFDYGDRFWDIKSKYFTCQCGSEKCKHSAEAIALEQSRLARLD
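Quantitative HTS format: methyltransferase activity on a biotin-tagged H3K9 peptide is measured by AlphaScreen, using a rabbit anti-monomethyl-H3K9 antibody with streptavidin donor and anti-IgG acceptor beads. Final levels are 20 nM enzyme, 500 nM peptide, 20 uM SAM; 2 h RT.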
Of the large screens only hits and unclear results are named; the others gave an inactive call; ! = a repeat was not active. Unless noted, calls come from the whole dose curve; as a rule, active = well fitted curve in the direction sought with a large enough effect; inconclusive = small, poorly fitted or top-dose-only effect, or another doubt; inactive = no such curve, though single readings can be large; an effect the other way counts as inactive or inconclusive.

COc1ccc2c(c1)c(=O)oc1cc(O)ccc12	none
Cc1cc(=O)n2nc(N3CCCC(C(=O)Nc4ccc(C)c(C)c4)C3)sc2n1 (stereo not given)	none
CCOc1ccc(N2C(=O)C(=O)/C(=C(/O)c3ccccc3)C2c2ccccc2[N+](=O)[O-])cc1 (stereo not given)	G9a block 44.7µM
Cc1cc2c(s1)c1cnn(Cc3ccc(F)cc3Cl)c(=O)c1n2C	none (no result: PI5P4K alpha inh, HP1b binding inh, BAZ2B block, PLK1 PBD inh, G9a block)
S=C1NCN(Cc2ccco2)CN1c1cccc2ccccc12	none
COc1ccc(C)cc1NC(=O)CN1c2ccccc2S(=O)(=O)c2ccccc21	none (no result: PI5P4K alpha inh, PLK1 PBD inh)
NC(=S)N/N=C/c1coc2ccc(Cl)cc2c1=O	none
O=C(O)c1cccc(-c2ccc(/C=N/Nc3ccc([N+](=O)[O-])cc3)o2)c1	BAZ2B block 45µM (no result: G9a block)
COc1ccccc1NC(=O)CN1C(=O)c2cccc3cccc1c23	none (no result: PI5P4K alpha inh, PLK1 PBD inh)
O=S1(=O)c2cccc3cccc(c23)N1Cc1nnc(-c2ccccc2Br)o1	G9a block 56µM
COc1ccccc1CNc1nc(C)c(C(C)=O)s1	BAZ2B block inconclusive, PLK1 PBD inh 15µM, G9a block 11.2µM
O=[N+]([O-])c1ccc(S(=O)(=O)N(CCCN2CCOCC2)Cc2cccs2)cc1	JMJD2A Tudor 79µM, BAZ2B block 50µM, G9a block 35µM
CC12CCC(C)(c3nc4ccccc4nc31)C2(C)C	JMJD2A Tudor inconclusive, PLK1 PBD inh 30µM
O=C1NC[C@H](CCCCN2CCN(CCC3CCCCC3)C(=O)C2=O)N(CCc2ccccc2)C1=O	none (no result: JMJD2A Tudor, HP1b binding inh, BAZ2B block, G9a block)
CC1(C)Cc2ccccc2C(N/N=C/c2cccc(F)c2)=N1	JMJD2A Tudor inconclusive, PLK1 PBD inh inconclusive, G9a block 40µM
CCOC(=O)/C(C#N)=C1\C(=O)N(Cc2ccccc2)c2ccccc21	JMJD2A Tudor 20µM, HP1b binding inh 14µM, BAZ2B block 35µM, PLK1 PBD inh 3.4µM (no result: G9a block)
COc1ccc(/C=N/N2CCN(c3ccc(Cl)cc3)CC2)cc1	none
O=C(O)CCc1ccc(-c2ccccc2)n1-c1ccc(C(=O)O)cc1	G9a block 14µM!
Cc1ccc(CNS(=O)(=O)c2c(C(=O)N3CCCCCC3)c(C)n(C)c2C)cc1	JMJD2A Tudor inconclusive, PLK1 PBD inh 23.8µM
COc1ccccc1C1C2C(=O)N(c3ccccc3)C(=O)C2ON1c1ccccc1 (stereo not given)	none
Cc1ccc(/C(O)=C2\C(=O)C(=O)N(C)C2c2cccc([N+](=O)[O-])c2)cc1 (stereo not given)	G9a block 79µM
COc1ccc(N2CCN(c3nc4c(C)cccn4c(=O)c3/C=C(\C#N)C(N)=O)CC2)cc1	JMJD2A Tudor inconclusive, BAZ2B block 35µM, G9a block 32µM
Cc1noc(C)c1S(=O)(=O)N(CC(=O)NCCc1ccc(Cl)cc1)c1ccc(C(C)C)cc1	G9a block 1µM (no result: PI5P4K alpha inh, BAZ2B block, PLK1 PBD inh)
CC1(C)CC(=O)C(N=Nc2cccnc2)=C(O)C1	JMJD2A Tudor 35µM, G9a block inconclusive
O=[N+]([O-])c1ccc(N2CCCCC2)cc1	none
COc1cc2c(cc1OC)C(Cc1ccccc1[N+](=O)[O-])=NCC2	none (no result: BAZ2B block, G9a block)
